Compound activity deposited in PubChem BioAssay by several laboratories.
14-3-3 Bad inh: disrupts binding of bovine 14-3-3 zeta to phospho-Bad peptide; P63103; TR-FRET 14-3-3zeta/Dy647-pBad peptide displacement, 1 h; inhibition, % at 21.7 µM; actives 0.71% (n = 220,000); AID 781;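 active = inhibition above about 70%, limit read from the data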;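 note: 0% = full 14-3-3 plus peptide FRET controls and 100% = background without 14-3-3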
Target sequence (P63103 whole entry, looked up): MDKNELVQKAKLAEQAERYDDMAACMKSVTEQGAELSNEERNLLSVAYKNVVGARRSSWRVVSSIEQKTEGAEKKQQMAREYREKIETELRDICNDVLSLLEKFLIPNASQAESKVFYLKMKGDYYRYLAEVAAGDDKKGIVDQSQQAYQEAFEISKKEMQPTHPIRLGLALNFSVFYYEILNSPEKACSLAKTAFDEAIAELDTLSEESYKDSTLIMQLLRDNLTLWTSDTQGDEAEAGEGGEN
p47phox inh: p47phox (human) inhibition; P14598; p47phox/p22phox peptide binding, fluorescence polarization, 2 h; inhibition, % at 24.7 µM; actives 0.53% (n = 220,000);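 note: 0% = p47phox with labelled peptide and 100% = labelled peptide alone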
Target sequence (P14598 whole entry, looked up): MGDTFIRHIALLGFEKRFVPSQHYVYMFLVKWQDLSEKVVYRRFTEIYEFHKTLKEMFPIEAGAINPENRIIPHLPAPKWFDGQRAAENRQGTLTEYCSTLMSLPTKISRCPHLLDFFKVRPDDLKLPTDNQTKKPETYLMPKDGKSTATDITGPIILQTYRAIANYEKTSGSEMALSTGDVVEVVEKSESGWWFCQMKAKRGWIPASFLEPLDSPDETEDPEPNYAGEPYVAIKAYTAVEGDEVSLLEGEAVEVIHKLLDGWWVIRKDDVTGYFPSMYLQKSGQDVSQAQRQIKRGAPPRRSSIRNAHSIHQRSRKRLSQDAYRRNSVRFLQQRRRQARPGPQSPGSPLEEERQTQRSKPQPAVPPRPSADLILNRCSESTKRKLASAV
eIF4E 4G PPI: blocks eIF4E binding to eIF4G; P63073+Q04637; TR-FRET eIF4E-eIF4GI(517-606) binding, 2 h; inhibition, % at 21.7 µM; actives 0.37% (n = 220,000);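 note: 0% = full FRET control wells and 100% = background wells lacking eIF4GI fragment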
Mcl1 Bid PPI: disrupts binding of human Mcl-1 to Bid peptide | TR-FRET Mcl-1/Bid-Dy647 peptide binding, 1536-well | inhibition, % at 21.7 µM | actives 0.97% (n = 220,000);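 active = compounds that cut the binding signal by more than half at the single screening dose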;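 note: His-tagged Mcl-1 with europium anti-His antibody binding Bid BH3 peptide; 0% = Mcl-1 plus peptide wells and 100% = peptide-only wells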
Bim-Mcl-1: inhibitors of Bim-Mcl-1 interaction, human; Bead-based flow cytometry, Bim peptide-Mcl-1 binding; inhibition, % at 10 µM; actives 0.1% (n = 190,000); AID 1009; in the data active = inhibition above about 40%;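 note: 0% = no compound tracer wells and 100% = peptide blocker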
Mcl1 Noxa PPI: disrupts binding of human Mcl-1 to Noxa peptide | actives 1.5% (n = 220,000) | TR-FRET Mcl-1/Noxa peptide binding, 2 h | AID 1022 | Q07820 | inhibition, % at 21.7 µM;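 active = compounds that cut the protein-peptide binding signal by more than 50% relative to plate controls in a single-dose test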;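 note: His-tagged Mcl-1 with rhodamine Noxa BH3 peptide and terbium anti-His antibody; 0% = Mcl-1 plus Noxa peptide wells and 100% = peptide-only wells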
* = called active by the depositor; [ ] = another dose, or the depositor's remark. Compounds with a hit are over-represented: about 3.3% of the library has one in this group of screens.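 Rule for the calls, unless noted: active = inhibition above about 30% (limit read from the data); inactive = the rest.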

O=c1c2cnn(-c3ccccc3)c2nc(-c2cccs2)n1-c1ccc(Br)cc1 was read as 14-3-3 Bad inh -8, p47phox inh -27, eIF4E 4G PPI 1, Mcl1 Bid PPI 13, Bim-Mcl-1 -2 and Mcl1 Noxa PPI -7.
`CC/C(C)=N/Nc1nc(-c2cc3cccc(OC)c3oc2=O)cs1` gave 14-3-3 Bad inh -8, p47phox inh -6, eIF4E 4G PPI -2, Mcl1 Bid PPI -52 and Mcl1 Noxa PPI 20.
O=C(Nc1ccccc1C(=O)O)c1ccc(NC(=O)c2ccc(Br)o2)cc1 was read as 14-3-3 Bad inh -16, p47phox inh 90*, eIF4E 4G PPI -3, Mcl1 Bid PPI -21, Bim-Mcl-1 -5 and Mcl1 Noxa PPI -11.
`CSc1nc2cc(Oc3cccc(Cl)c3Cl)c(Cl)cc2[nH]1` gave 14-3-3 Bad inh 3, p47phox inh -18, eIF4E 4G PPI 10, Mcl1 Bid PPI 5, Bim-Mcl-1 -3 and Mcl1 Noxa PPI 5.
Screening COc1cc(C2Nc3cccc4cccc(c34)N2)ccc1OC(C)=O returned 14-3-3 Bad inh -5, p47phox inh -12, eIF4E 4G PPI -12, Mcl1 Bid PPI -1, Bim-Mcl-1 12 and Mcl1 Noxa PPI 69*.
C=COC(=O)c1sc2nc(C)cc(C)c2c1N was read as 14-3-3 Bad inh -10, p47phox inh -6, eIF4E 4G PPI -7, Mcl1 Bid PPI -35 and Mcl1 Noxa PPI -2.
O=C1CN2NC(=S)N(c3ccccc3)C2=CN1c1ccc(Cl)cc1 was read as 14-3-3 Bad inh -6, p47phox inh -4, eIF4E 4G PPI 3, Mcl1 Bid PPI -43, Bim-Mcl-1 0 and Mcl1 Noxa PPI 8.
For COc1cc(/C=N/N=C(N)N)ccc1OCc1ccc(Cl)cc1 the results were 14-3-3 Bad inh -3, p47phox inh 4, eIF4E 4G PPI -4, Mcl1 Bid PPI -13, Bim-Mcl-1 3 and Mcl1 Noxa PPI 26.
`O=C(Cn1cnc2scc(-c3cccc([N+](=O)[O-])c3)c2c1=O)NCc1ccco1` gave 14-3-3 Bad inh 16, p47phox inh -10, eIF4E 4G PPI 19, Mcl1 Bid PPI -25, Bim-Mcl-1 -1 and Mcl1 Noxa PPI 67*.
Screening Cc1cc(C(=O)NCCCN(C)C)c2ccccc2n1 returned 14-3-3 Bad inh -3, p47phox inh 3, eIF4E 4G PPI 3, Mcl1 Bid PPI 2, Bim-Mcl-1 52* and Mcl1 Noxa PPI 1.
For CN1C(=O)NC(c2cccc(O)c2)C(C(=O)c2cccs2)C1(O)C(F)(F)F (centres undefined) the results were 14-3-3 Bad inh 8, p47phox inh 4, eIF4E 4G PPI -1, Mcl1 Bid PPI -13, Bim-Mcl-1 -4 and Mcl1 Noxa PPI -17.
CCOc1ccc(N2C(=O)CC(NNc3nc4ccccc4s3)C2=O)cc1 (centres undefined) was read as 14-3-3 Bad inh -3, p47phox inh -7, eIF4E 4G PPI -5, Mcl1 Bid PPI -13 and Mcl1 Noxa PPI 9.
`COC(=O)c1ccccc1Nc1ccccc1` gave 14-3-3 Bad inh -9, p47phox inh -4, eIF4E 4G PPI -10, Mcl1 Bid PPI -27, Bim-Mcl-1 3 and Mcl1 Noxa PPI -10.
`CCc1c(C)[nH]c2ccc(OC)cc2c1=S` gave 14-3-3 Bad inh -6, p47phox inh 2, eIF4E 4G PPI 2, Mcl1 Bid PPI -2, Bim-Mcl-1 -5 and Mcl1 Noxa PPI 74*.
CCC(=O)c1ccc(N2CCN(C(=O)c3ccccc3)CC2)c(F)c1 was read as 14-3-3 Bad inh 0, p47phox inh 2, eIF4E 4G PPI 1, Mcl1 Bid PPI -8, Bim-Mcl-1 1 and Mcl1 Noxa PPI 0.
For Cn1c(N)c(C(=O)COC(=O)c2cc(-c3ccco3)nc3ccccc23)c(=O)n(Cc2ccccc2)c1=O the results were 14-3-3 Bad inh 1, p47phox inh -65, eIF4E 4G PPI 5, Mcl1 Bid PPI 15, Bim-Mcl-1 -2 and Mcl1 Noxa PPI 106*.
O=C(Nc1nc(-c2ccccn2)cs1)C1CC(=O)N(c2ccc3c(c2)OCCO3)C1 (centres undefined) was read as 14-3-3 Bad inh -13, p47phox inh -4, eIF4E 4G PPI 18, Mcl1 Bid PPI -94, Bim-Mcl-1 0 and Mcl1 Noxa PPI 71*.
Cc1ccc(/C=c2\sc3nc(-c4ccco4)nn3c2=O)o1 was read as 14-3-3 Bad inh 1, p47phox inh -79, eIF4E 4G PPI 11, Mcl1 Bid PPI 25, Bim-Mcl-1 5 and Mcl1 Noxa PPI 77*.
`CCC(C)N1CC(C(=O)O)CC1=O` (centres undefined) gave p47phox inh 47*, Mcl1 Bid PPI -16, Bim-Mcl-1 -1 and Mcl1 Noxa PPI 10.
`CCN(CC)C(=O)CSc1nc2ccc(NC(=O)CSc3nccn3C)cc2s1` gave 14-3-3 Bad inh -14, p47phox inh -23, eIF4E 4G PPI 2, Mcl1 Bid PPI 4, Bim-Mcl-1 14 and Mcl1 Noxa PPI 56*.
Screening Cc1ccc2[nH]c(C(=O)O)c(NC(=O)CN3CCN(c4cccc(C)c4C)CC3)c2c1 returned 14-3-3 Bad inh -13, p47phox inh -6, eIF4E 4G PPI -2, Mcl1 Bid PPI 24, Bim-Mcl-1 5 and Mcl1 Noxa PPI 13.
For CNC(=O)c1[nH]cnc1C(=O)Nc1ccc(OC)cc1 the results were 14-3-3 Bad inh 2, p47phox inh 3, eIF4E 4G PPI 2, Mcl1 Bid PPI -13 and Mcl1 Noxa PPI -2.
O=C(CCCCl)NC(=S)Nc1ccc(N2CCOCC2)cc1 was read as 14-3-3 Bad inh -5, p47phox inh -2, eIF4E 4G PPI -7, Mcl1 Bid PPI -37 and Mcl1 Noxa PPI -1.
For CCNc1nc(NC(C)C)nc(Oc2ccc(=O)n(C)n2)n1 the results were 14-3-3 Bad inh -6, eIF4E 4G PPI 65*, Mcl1 Bid PPI 0, Bim-Mcl-1 -2 and Mcl1 Noxa PPI 9.
Screening COc1ccc(C(C(=O)NCC2CCCO2)N(C(=O)CNC(=O)c2cccs2)c2ccccc2C)cc1OC (centres undefined) returned 14-3-3 Bad inh -1, p47phox inh -7, eIF4E 4G PPI -1, Mcl1 Bid PPI -4, Bim-Mcl-1 0 and Mcl1 Noxa PPI 6.
Screening O=C(OCc1cc(=O)n2c(n1)sc1ccccc12)c1cccc(O)c1 returned 14-3-3 Bad inh 3, p47phox inh -37, eIF4E 4G PPI 10, Mcl1 Bid PPI 30, Bim-Mcl-1 -5 and Mcl1 Noxa PPI 67*.
For NC(=O)NC(=O)COC(=O)c1cccc(NS(=O)(=O)/C=C/c2ccccc2)c1 the results were 14-3-3 Bad inh 0, p47phox inh -12, eIF4E 4G PPI 34*, Mcl1 Bid PPI -6, Bim-Mcl-1 -2 and Mcl1 Noxa PPI 2.
Screening O=C(CC1CCCCC1)NCC1CCCO1 (centres undefined) returned 14-3-3 Bad inh -5, p47phox inh -3, eIF4E 4G PPI 38*, Mcl1 Bid PPI -12, Bim-Mcl-1 -9 and Mcl1 Noxa PPI -13.
For COc1cccc(CNC(=O)C2CCN(S(=O)(=O)c3ccccc3)CC2)c1 the results were 14-3-3 Bad inh -3, p47phox inh -11, eIF4E 4G PPI -6, Mcl1 Bid PPI -13, Bim-Mcl-1 1 and Mcl1 Noxa PPI 6.
